Screens (PubChem BioAssay)
Shown is part of a subset that was picked to be rich in hits.
Glioma ERSR ind: inducers of ER stress response in human glioma cells. AID 602332. U87-MG GRP78 promoter luciferase reporter, 16 h. 0.02% of 420,000 active. Potency, µM, usual class: activators; further: series mostly up to about 76 µM; nearly all actives have a fitted effect of over 35% in size
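ERSR induction read as luciferase luminescence (Bright-Glo, 10 min at room temperature) in stably transfected human U87-MG glioma cells exposed to compounds for 16 h, using GRP78 as sensor.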
Apoferritin bind: candidate novel general anesthetic via apoferritin binding; P02791; apoferritin/1-aminoanthracene competitive binding, fluorescence; Potency, µM (top dose mostly 77.5 µM), hits mostly inhibitors; 0.074% of 350,000 active; further: nearly all actives have a fitted effect of over 20% in size
Target sequence (P02791 2-175 limits assumed): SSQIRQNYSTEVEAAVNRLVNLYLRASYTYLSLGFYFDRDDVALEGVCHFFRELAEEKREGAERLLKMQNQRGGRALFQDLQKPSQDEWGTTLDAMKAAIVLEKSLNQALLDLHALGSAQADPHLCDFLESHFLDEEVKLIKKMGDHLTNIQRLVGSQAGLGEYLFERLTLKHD
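In PBS, apoferritin at 10 uM is loaded with 1-AMA from a 50% saturated solution. After 10 min of compound exposure at ambient temperature, reduced 535 nm fluorescence indicates probe displacement.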
CBFb-RUNX1 inh: inhibitors of human CBF-beta and RUNX1 interaction | AlphaScreen CBFb-His/RUNX1-biotin binding, biochemical | Potency, µM (highest dose often 59.8 µM), most hits filed as inhibitors | 230,000 tested, under 10 active | AID 1477
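Interaction loss through any mechanism counts as activity. Pre-formed complex of His-CBF-beta and biotin-RUNX1 (30 nM apiece) is incubated with compound 15 min, then with 50 ng nickel and 50 ng streptavidin beads for 90 min before AlphaScreen detection.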
ClpP mod: qHTS Assay for Activators of ClpP; 1.9% of 340,000 active; ATP-dependent Clp protease proteolytic subunit (Bacillus subtilis (strain 168)), P80244; purified B. subtilis ClpP, FRET peptide cleavage, 20 min; Potency, µM (top dose mostly 57.5 µM); active means well fitted falling curve with a large enough effect; inconclusive means small, poorly fitted or top-dose-only effect; inactive means no such curve, though single readings can be large or run the other way; further: the source files actives as falling curves though it sought activators and does not explain the sign; nearly all actives have a fitted effect of over 65% in size
Target sequence (P80244 whole entry, looked up): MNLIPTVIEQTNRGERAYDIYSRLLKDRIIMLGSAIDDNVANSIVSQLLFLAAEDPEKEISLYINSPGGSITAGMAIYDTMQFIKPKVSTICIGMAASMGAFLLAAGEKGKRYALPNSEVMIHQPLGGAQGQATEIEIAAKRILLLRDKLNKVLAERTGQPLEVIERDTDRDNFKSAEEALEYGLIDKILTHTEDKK
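Buffer: 100 mM Tris/HCl pH8, 100 mM KCl, 0.05% low protease BSA, 2.5% glycerol, 0.01% Tween-20. ClpP 10 microg/mL final; 20 min RT; delta FRET normalized to ADEP and DMSO controls.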
N370S GC: N370S glucocerebrosidase modulation, Gaucher chaperone candidate; P04062; N370S GC spleen homogenate, 4MU-glucoside fluorescence; Potency, µM (series often up to 59.4 µM), hits mostly inhibitors; 0.092% of 330,000 active; AID 2101
a7 integrin act: activators of alpha7 integrin expression for muscular dystrophy. alpha7betagal myoblasts, beta-gal FDG fluorescence, 48 h. Potency, µM (series often up to 38.3 µM), most hits filed as activators. 0.064% of 350,000 active; further: nearly all actives have a fitted effect of over 60% in size
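Alpha7betagal+/- myoblasts (passage 13) were plated 16-24 hr, then exposed to compounds (1:260 dilution of DMSO stock) for 48 hours at 37C. After MPER lysis, β-galactosidase reporter activity was read as FDG fluorescence (ex 480/em 540) after 30 minutes.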
Hits are given with their value; - = inactive; ? = inconclusive; . = no result given; [ ] = remark or other dose. Unless noted, the call rests on the fitted dose curve; in most records, active means well fitted curve in the direction sought with a large enough effect; inconclusive means small, poorly fitted or top-dose-only effect, or another doubt; inactive means no such curve, though single readings can be large; an effect the other way counts as inactive or inconclusive.

SMILES	Glioma ERSR ind	Apoferritin bind	CBFb-RUNX1 inh	ClpP mod	N370S GC	a7 integrin act
COc1cc2nc(N3CCOCC3)nc(NC3CC3)c2cc1OC	.	.	.	-	.	.
O=S(=O)(c1cccnc1)N1CCN(c2nc(-c3cccs3)nc3ccccc23)CC1	-	.	.	32µM	.	.
CCCCCCCCNC(=O)/C(C#N)=C/c1ccc2c(c1)OCCO2	-	-	-	-	-	-
CCN1C(=O)[C@H]2[C@H]3[C@H](O)[C@H](O)CC(=O)[C@@H]3CC[C@H]2C1=O	.	.	.	-	.	.
COc1ccc(-c2nc3c(c(=O)[nH]c(=O)n3Cc3ccccc3)n2C)cc1	-	-	-	35µM	-	-
FC(F)Oc1ccc(NC(=S)N2CCN(Cc3ccccc3)CC2)cc1	-	-	-	8.91µM	-	-
C#CCOCCOCCOCCNc1nc(N2CCN(C(=O)Cn3cc(CCCN=C(N)N)nn3)CC2)nc(N2CCN(C(=O)[C@H]([C@@H](C)CC)n3cc(CCCCN)nn3)CC2)n1	-	.	.	-	-	-
CC[C@H](c1ccccc1)c1noc(CCN(CC)CC)n1	-	.	.	.	.	.
COCCN1CCn2c(nc3cc(NC(=O)NC4CCCCC4)ccc32)C1	-	-	-	?	-	-
COc1ccc2oc(-c3ccccc3)c(C(=O)N3CCOCC3)c2c1	-	-	-	28µM	-	-
CC(C)(C)N1C(=O)c2ccc(C(=O)Nc3ccc(-c4nc5ccccc5[nH]4)cc3)cc2C1=O	?	-	-	?	-	-
O=c1[nH]c(=O)n(Cc2ccccc2)c2nc(-c3ccco3)cc(C(F)(F)F)c12	-	-	-	14µM	-[2.35 µM]	-
CCCCCCCCCCCCCCCC[n+]1ccc(C)c2ccccc21	-	.	.	-	.	.
O=C1OCCC1Sc1nnc(-c2ccc(F)cc2)n1Cc1ccccc1 (stereo not drawn)	-	-	-	25.1µM	-	-
CCc1ccc(-c2nc3c(=O)n(C)c(=O)nc-3n(CC)n2)cc1	-	.	.	-	.	.
Cc1ccc(Cl)cc1NC(=O)COC(=O)CCN1C(=O)C2CC=CCC2C1=O (stereo not drawn)	-	.	.	25µM	.	-
CCCNC(=O)Nc1nc2ccccc2s1	-	-	-	-	-	-
CCOC(=O)c1cc(-c2nnc(-c3ccc(Oc4ccccc4)cc3)o2)c(C)nc1C	-	-	-	3.2µM	-	-
O=C(NCC1CCC2(CCN(Cc3ccc4ncccc4c3)CC2)O1)C1CCCO1 (stereo not drawn)	-	.	.	.	.	.
CCCCn1c(N)c(N(CCC(C)C)C(=O)c2ccccc2C)c(=O)[nH]c1=O	-	-	.	.	-	-
CC(C)C(=O)NC(c1ccco1)c1c(O)ccc2ccccc12 (stereo not drawn)	-	-	-	22.4µM	-	-
O=C(O)CCCNc1ccc(S(=O)(=O)Nc2ccccc2C(=O)O)cc1C(=O)O	-	-	-	16µM	-	-
COC[C@@H](c1ccc(C(F)(F)F)cc1)N1CCN(C2(C)CCN(C(=O)c3c(C)ncnc3C)CC2)C[C@@H]1C	-	.	.	.	.	.
O=S(=O)(/C=C/c1ccccc1)N1CCC(n2c(C3CCCO3)nc3cccnc32)CC1 (stereo not drawn)	-	.	.	.	.	.
Cc1nn(C)cc1C(C)NC(=O)c1cc(COc2cccc3cnccc23)on1 (stereo not drawn)	-	-	.	16µM	-	-
SMILES	Glioma ERSR ind	Apoferritin bind	CBFb-RUNX1 inh	ClpP mod	N370S GC	a7 integrin act
COc1cccc2ccc(CN3CCC4(CC3)c3ccccc3[C@@H](NC(=O)c3ccccc3)[C@@H]4O)nc12	-	.	.	.	.	.
COc1cccc(/C=N/NC(=O)CSc2nnc(C)n2-c2ccccc2)c1OC	-	-	-	28µM	-	-
CCOC(=O)C1=C(C)Nc2sc(C(=O)c3ccc(C)cc3)c(N)c2C1c1ccc(C(=O)OC)cc1 (stereo not drawn)	-	-	-	8.91µM	-	-
O=C(Nc1ccc(F)cc1F)c1cc2n(n1)C(C(F)(F)F)C1CCCCC1N2 (stereo not drawn)	-	-	-	28µM	?	-
Cn1cc(-c2nc3ccccc3[nH]2)c2ccccc21	-	-	-	28.2µM	-	-
Cc1ccc(-c2[nH]c(-c3ccc(Cl)cc3)nc2SCC(=O)NCC2CCCO2)cc1 (stereo not drawn)	-	-	-[2.36 µM]	-	-	-
COCCNc1oc(-c2ccc(COc3ccc(OC)cc3)o2)nc1C#N	-	-	.	?	.	.
CCCC1C(C(=O)OCC)=C(C)NC(C)=C1C(=O)OCC	-	-	-	20µM	-	-
Cc1ccc2[nH]c(=O)c(CN(CCO)Cc3nnnn3Cc3ccccc3)cc2c1	-	.	.	-	.	.
CCc1cc2c(CN3CCN(CC)CC3)cc(=O)oc2cc1O	-	-	-	28µM	?	-
OC1CCN(c2c3c(nc4cc(-c5ccc(Cl)cc5)nn24)CCC3)CC1	-	-	-	14µM	-	-
CC(=O)N(C)c1ccc(C(O)(C(F)(F)F)C(F)(F)F)cc1	-	-	-	.	-	?
O=C1c2ccccc2CCC1CNCCc1ccc(O)cc1 (stereo not drawn)	-	?	-	.	-	.
O=C(O)c1cc(N2C(=O)C3C4C=CC(C4)C3C2=O)ccc1NCc1cccnc1 (stereo not drawn)	-	-	-	35µM	-	-
Cc1nnc(SCC(=O)c2cc(C)n(C3CC3)c2C)s1	-	-	-	-	-	-
COc1cc(-c2noc(C)c2C#CCCN2C(=O)c3ccccc3C2=O)cc(OC)c1OC	-	.	.	-	.	.
O=c1[nH]c2cc3c(cc2cc1C(c1nnnn1Cc1ccccc1)N1CCN2CCCC2C1)OCCO3 (stereo not drawn)	-	-	-	25µM	-	-
CCOc1ccc(Oc2c(C)oc3cc(O)ccc3c2=O)cc1	-	-	-	.	-	-
O=C(Nc1ccc(Cl)cc1)c1cc2nc(-c3ccco3)cc(C(F)(F)F)n2n1	-	-	-	14.1µM	-	-
O=C(O)/C(=C\c1ccc(Cl)c([N+](=O)[O-])c1)c1ccc(S(=O)(=O)N2CCCCC2)s1	-	-	-	28µM	-	-
COc1ccc(C(NC(=O)C(C)C)c2c(O)ccc3ccccc23)cc1OC (stereo not drawn)	-	-	-	28.2µM	?	-
CC(C)c1c(C(=O)NCC2(N3CCCCC3)CCCC2)cnn1-c1nccc(-c2ccco2)n1	-	.	.	.	.	.
c1ccc(CNc2ccc3ccccc3n2)nc1	-	-	-	28µM	-	-
COC(=O)/C=C/c1cc(F)ccc1S(=O)(=O)Nc1ccccc1	-	.	.	-	.	.
COC(=O)c1cc(=O)nc2sc(-c3ccc(F)cc3)nn12	-	-	-	28.2µM	-	-
Nc1ccc(C(=O)OCC(=O)Nc2ccc([N+](=O)[O-])cc2C(F)(F)F)cc1	-	-	-	22µM	-	-
O=C(C[n+]1ccccc1)c1ccc(O)c(O)c1	-	.	.	-	.	.
CC1(C)Cc2cccc(OCC(=O)N3CCN(c4cccc(Cl)c4)CC3)c2O1	-	.	.	25µM	-	-
